High-throughput results deposited in PubChem BioAssay by National Center for Advancing Translational Sciences (NCATS).
Most compounds without a hit are left out; they make up all but 2.8% or so of the library.
ATXN2 expr inh: inhibitors of ATXN2 expression; AID 1745845; actives 0.72% (n = 360,000); Potency, µM (highest dose often 57 µM), for the others: top-dose activity change, negative = inhibition, actives largely listed as inhibitors; HEK-293 ATXN2-luciferase reporter, luminescence, 24 h; further: potency means the concentration at half of the fitted maximal effect; on the % scale 0 is the no-effect control and ±100 the full control effect; nearly all actives have a fitted effect of over 55% in size
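qHTS (up to 57 uM final) was run with 24 h compound exposure of reporter cells at 37 °C. Each well was multiplexed: SteadyGlo luminescence measured ATXN2-luciferase expression after a fluorogenic Gly-Phe-AFC viability readout (25 uM final).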
Six1-Eya2 blk: Six1/Eya2 interaction inhibition; AID 651725; actives 0.56% (n = 360,000); AlphaScreen GST-Six1/His-Eya2 binding, biochemical; stronger effect = lower value; activity change, % (test concentration not listed); Q15475+O00167; in the data active means activity change below about -65%; inconclusive means mostly about -30% to -63%; further: on the % scale 0 is the no-effect control and ±100 the full control effect
Target sequence (O00167 whole entry, looked up): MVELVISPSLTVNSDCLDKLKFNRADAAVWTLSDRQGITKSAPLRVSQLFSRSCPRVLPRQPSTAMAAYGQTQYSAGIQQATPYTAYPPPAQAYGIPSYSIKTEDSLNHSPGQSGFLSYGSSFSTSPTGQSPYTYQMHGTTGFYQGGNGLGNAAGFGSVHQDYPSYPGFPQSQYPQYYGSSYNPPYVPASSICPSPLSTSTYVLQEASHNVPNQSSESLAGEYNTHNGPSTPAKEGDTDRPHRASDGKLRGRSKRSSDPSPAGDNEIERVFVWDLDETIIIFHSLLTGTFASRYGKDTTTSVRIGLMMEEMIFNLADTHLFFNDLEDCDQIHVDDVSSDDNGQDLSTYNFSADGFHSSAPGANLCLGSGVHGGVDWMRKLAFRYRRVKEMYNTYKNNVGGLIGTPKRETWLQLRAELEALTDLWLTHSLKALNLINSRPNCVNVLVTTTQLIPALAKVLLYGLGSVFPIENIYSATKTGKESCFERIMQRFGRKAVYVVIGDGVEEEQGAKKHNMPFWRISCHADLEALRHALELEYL
Target sequence (Q15475 whole entry, looked up): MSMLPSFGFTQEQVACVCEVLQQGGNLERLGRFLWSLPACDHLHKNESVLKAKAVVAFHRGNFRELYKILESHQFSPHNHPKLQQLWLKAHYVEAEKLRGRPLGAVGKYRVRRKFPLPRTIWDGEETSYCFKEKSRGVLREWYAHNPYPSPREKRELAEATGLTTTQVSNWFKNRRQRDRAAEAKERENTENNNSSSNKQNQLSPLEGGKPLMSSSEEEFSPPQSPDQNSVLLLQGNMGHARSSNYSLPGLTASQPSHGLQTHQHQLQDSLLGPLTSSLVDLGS
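AlphaScreen luminescence read after one hour at 37 °C in darkness. Pin-transferred compounds met GST-Six1 and His-Eya2 protein (5X stock 250 nM/500 nM) plus glutathione donor and Ni-chelate acceptor beads (5X, 50 ug/mL).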
CtBP-E1A blk: inhibitors of CtBP/E1A interaction; AlphaScreen GST-E1A/His-CtBP binding, 1536-well; stronger effect = lower value; activity change, % (no concentration beside the values); actives 0.49% (n = 340,000); AID 651724; in the data active means activity change below about -65%; inconclusive means mostly about -30% to -63%; further: on the % scale 0 is the no-effect control and ±100 the full control effect
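In 5 uL wells, 23 nL compound meets equimolar GST-E1A and His-CtBP (5X stock 125 nM each) for 2 h, 37 °C. Beads (5X, 50 ug/mL) then 1 h, 37 °C, dark.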
TGFb inhibitor: inhibitors of TGF-b signaling | Potency, µM (highest dose often 46.1 µM), for the others: top-dose activity, negative = inhibition, most hits filed as inhibitors | actives 1.2% (n = 410,000) | HepG2 CAGA-GFP TGF-b/SMAD3 reporter, GFP fluorescence, 18 h; TGF-beta stimulated, 500 pg/mL final; further: potency means the concentration at half of the fitted maximal effect; on the % scale 0 is the no-effect control and ±100 the full control effect; nearly all actives have a fitted effect of over 65% in size
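Per well, imaged GFP fluorescence of HEPG2 CAGA-GFP cells gives the signal; cells get compound, then TGF-beta (500 pg/mL final), 18 h at 37 degrees C; %Activity versus -TGF-beta and +DMSO controls.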
ATXN viability: viability counter-screen for ATXN expression inhibitors. S2 cells (HEK-293 line with an ATXN2-luciferase reporter) viability, CellTiter-Fluor protease fluorescence, 24 h. Potency, µM (top dose mostly 56.7 µM), usual class: cytotoxic. actives 0.49% (n = 400,000); further: potency means the concentration at half of the fitted maximal effect; nearly all actives have a fitted effect of over 40% in size
HepG2 tox: counter-screen for TGF-b inhibitors: cytotoxicity in HepG2 cells | HepG2 CAGA-GFP viability, ATP luminescence, 18 h | Potency, µM (series often up to 46.1 µM), without a hit: top-dose activity change, negative = cytotoxicity, hits mostly cytotoxic | actives 0.76% (n = 410,000) | AID 588856; further: potency means the concentration at half of the fitted maximal effect
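HepG2 CAGA-GFP cells (1000/well, DMEM with 1% FBS) received compound, then TGF-beta at 500 pg/mL final, and were incubated 18 hours at 37 degrees C. Viability was read by CellTiter-Glo luminescence. Media-only wells were set as complete cell-killing and DMSO as no toxicity.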
* marks the source's active call; other numbers are inactive results; i = inactive; u = inconclusive; x = no result shown; [ ] = another dose, or the depositor's remark. Unless noted, the call rests on the fitted dose curve; in most records, active means well fitted curve in the direction sought with a large enough effect; inconclusive means small, poorly fitted or top-dose-only effect, or another doubt; inactive means no such curve, though single readings can be large; an effect the other way counts as inactive or inconclusive.

SMILES | ATXN2 expr inh | Six1-Eya2 blk | CtBP-E1A blk | TGFb inhibitor | ATXN viability | HepG2 tox
Cc1c(NC(=O)c2ccc([N+](=O)[O-])o2)cccc1-c1nc2ncccc2o1 | u | 6.8 | 7.4 | u | u | 25.1µM*
CC(C)(C)OC(=O)N1CCC(c2c(C(=O)NCc3ccc4c(c3)OCO4)cnn2-c2ccccc2Cl)CC1 | x | x | x | u | x | -34.9%
COc1ccccc1NC(=O)Nc1nc(C(N)CCc2ccccc2)cs1 (stereo not drawn) | u | -8.9 | -7.7 | 11.2µM* | u | 10µM*
Brc1ccccc1-c1nc2c3ccccc3ncn2n1 | 68.0% | -6.1 | 0.1 | -5.7% | i | -15.5%
CCOc1ccc(S(=O)(=O)NCCc2csc(-c3ccc(Cl)cc3)n2)cc1 | u | x | x | 11.2µM* | u | -67.5%
COC(=O)CCCCC(CCSS/C(CCO)=C(\C)N(C=O)Cc1cnc(C)nc1N)SC(C)=O (stereo not drawn) | 2.9% | x | x | x | i | x
CCCCCC/C(C)=C1/SC(=S)NC1=O | -2.2% | -19.3 | -10.8 | u | i | -29.2%
CCCCc1c(-c2ccccc2OC)ncn1CCc1cccc(OC)c1 | u | -14.3 | -2.4 | x | 31.6µM* | x
CCN(CC)C(=O)N1CCN(/[N+]([O-])=N/Oc2ccc([N+](=O)[O-])cc2[N+](=O)[O-])CC1 | x | x | x | u | x | -34.4%
Cc1ccc(C)c(N2CCN(C(=O)c3cc4c(C)nc5ccccc5c4o3)CC2)c1 | x | -19.8 | x | u | u | -121.3%
COc1ccc(-c2cc(C(F)(F)F)nc(SCCC(=O)Nc3cc(C)ccc3O)n2)cc1 | 5.8% | x | x | 3.6% | i | 1.7%
CCOC(=O)C1=C(C)N=c2s/c(=C/c3cccc([N+](=O)[O-])c3O)c(=O)n2C1c1cc(OC)c(OC)c(OC)c1 (stereo not drawn) | -22.7% | -70.2* | -79.8* | 0.0% | u | 5.3%
Cc1ccc(CN2CCCn3nc(C(=O)NCc4cc(C)ccc4C)cc3C2=O)cc1 | -24.2% | x | x | u | u | -22.6%
COC(=O)c1ccc(C)c(NC(=O)CCNC(=O)c2ccc([N+](=O)[O-])cc2)c1 | 7.9% | -3.7 | 6.6 | -4.4% | i | 4.47µM*
Cc1cc(N/N=C/c2ccc3c(c2)OCO3)nc2ccccc12 | -11.1% | -7.8 | -4.8 | -8.4% | i | 20µM*
NC(c1csc(NC(=O)c2cccc(OC(F)(F)F)c2)n1)c1ccccc1Cl (stereo not drawn) | 31.6µM* | 0.1 | 0.0 | 11.2µM* | u | -83.7%
Cc1nc2cc(NC(=O)[C@@H]3C[C@@H](Sc4ccccn4)CN3Cc3cccc(Cl)c3)ccc2s1 | x | x | x | x | i | x
O=S(=O)(NCCc1csc(-c2ccc(F)cc2)n1)c1ccc(Cl)cc1 | 15.8µM* | x | x | u | u | -24.3%
COc1ccc(C2=C(C)C(=NCCCN3CCN(c4cc(C)ccc4C)CC3)NS2(=O)=O)cc1 | x | x | x | u | x | 10µM*
O=C1CC(c2ccccc2)n2nc(NC(=O)c3ccccn3)nc2N1 (stereo not drawn) | 4.4% | -75.4* | u | 27.7% | i | 25.0%
CNC(=O)c1ccc2cc(C3(O)CCn4cncc43)ccc2c1 (stereo not drawn) | 12.9% | x | x | x | x | x
COCC1CCCN(c2nc(CN3CCN(C(=O)c4ccco4)CC3)nc3ccccc23)C1 (stereo not drawn) | x | x | x | x | i | x
Cc1noc(NS(=O)(=O)c2ccc(N/C=C\C(=O)c3ccc4c(c3)OCO4)cc2)c1C | 3.8% | -67.9* | -75.4* | 15.8% | i | -6.5%
COc1ccc(CCNCC(O)COc2cccc(C)c2)cc1OC (stereo not drawn) | x | x | x | x | i | x
